Assay outcomes deposited in PubChem BioAssay by Broad Institute.
RAD52 inh: inhibitors of human RAD52 DNA annealing | inhibition, % at 18.7 µM | AID 651710 | recombinant RAD52 DNA annealing, FRET fluorescence | 360,000 compounds, 0.46% hits;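 active = every replicate showing at least 50% inhibition; inconclusive = mean inhibition at least 50% but not in every replicate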
INS-1E GSIS act: GLuc luminescence reporter in INS-1E cells, primary screen for activators of glucose-dependent secretion of insulin; 370,000 compounds, 0.61% hits; activation, % at 16.6 µM; INS-1E GLuc reporter insulin secretion, 2-3 h;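 active = lowest replicate activation of at least 40%, so every replicate reaches that level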;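 also: 0% = median of neutral control wells and 100% = median of IBMX positive control wells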
RAD54 inh: RAD54 (human) branch migration inhibition; Q92698; RAD54 Holliday junction branch migration, FAM/BHQ fluorescence; inhibition, % at 10.4 µM; 360,000 compounds, 0.14% hits;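 active = mean normalized replicate activity at least 40 and at least half of replicates scoring 40 or more; inconclusive = only one of the two criteria met; inactive = mean below 40 and under half of replicates reaching 40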;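 also: 0% = median of neutral control wells and 100% = median of positive control wells; inhibitors cause a drop in the FAM fluorescence signal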
Target sequence (Q92698 whole entry, looked up): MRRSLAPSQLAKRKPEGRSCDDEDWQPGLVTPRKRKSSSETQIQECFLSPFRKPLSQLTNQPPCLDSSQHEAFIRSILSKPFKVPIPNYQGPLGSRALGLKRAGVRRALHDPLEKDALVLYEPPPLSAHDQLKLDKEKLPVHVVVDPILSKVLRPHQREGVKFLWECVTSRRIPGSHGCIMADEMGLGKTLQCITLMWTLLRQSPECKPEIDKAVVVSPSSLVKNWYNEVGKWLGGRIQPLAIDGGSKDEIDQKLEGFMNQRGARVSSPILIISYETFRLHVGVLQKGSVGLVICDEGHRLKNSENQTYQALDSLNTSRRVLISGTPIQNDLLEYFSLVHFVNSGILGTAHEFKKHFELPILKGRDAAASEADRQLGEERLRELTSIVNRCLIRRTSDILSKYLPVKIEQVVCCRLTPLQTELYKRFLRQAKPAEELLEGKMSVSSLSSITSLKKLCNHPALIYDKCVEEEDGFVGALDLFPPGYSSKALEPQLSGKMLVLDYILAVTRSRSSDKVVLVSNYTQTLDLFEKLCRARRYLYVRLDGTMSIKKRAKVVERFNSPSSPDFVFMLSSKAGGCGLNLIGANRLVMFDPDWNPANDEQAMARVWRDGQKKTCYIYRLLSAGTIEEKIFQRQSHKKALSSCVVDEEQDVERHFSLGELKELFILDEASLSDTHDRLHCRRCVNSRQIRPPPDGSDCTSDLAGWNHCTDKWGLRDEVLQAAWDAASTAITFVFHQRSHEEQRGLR
AF4-AF9 inh: MLL-AF4/AF9 protein interaction inhibition; P42568; AlphaScreen, biotin-AF4 peptide binding to FLAG-AF9; inhibition, % at 10 µM; 350,000 compounds, 0.47% hits;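 active = every replicate reaching a set inhibition limit, whatever the replicate mean, cut at about 25% in these data; inconclusive = mean inhibition reaches that limit but some replicates miss it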;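 also: 0% = plate neutral control median and 100% = total signal loss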
ERAP1 inh: blocks human ERAP1 aminopeptidase activity. 340,000 compounds, 0.15% hits. Q9NZ08. recombinant ERAP1, Leu-AMC fluorescence, 60 min. inhibition, % at 10.7 µM;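 active = mean replicate inhibition of at least 30%, or all replicates individually reaching that 30% level; inactive = mean below 30% and not every replicate reaching it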;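 also: 0% = neutral control wells and 100% = L-leucinethiol positive control wells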
PGC1a acetyl inh: lowers PGC1a acetylation signal in U2OS cells. 350,000 compounds, 0.17% hits. inhibition, % at 15.6 µM. AID 651687. AlphaScreen anti-acetyl-lysine; with virally co-expressed GCN5 acetyltransferase;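 active = every replicate shows inhibition of at least 40%; inconclusive = mean inhibition at least 40% but some replicate below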;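 also: 0% = neutral control wells and 100% = positive control wells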
Rad54 DNA ctr: DNA binding artifact in Rad54 counter-screen. 460 compounds, 8% hits. AC50, µM (doses to about 35 µM), for the others: at the highest dose activity change, negative = DNA binding. shares compounds with RAD54 inh. Acridine orange-DNA displacement, fluorescence polarization, 20 min. AID 651673;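 active = signal drop giving an AC50 within twice the top valid tested concentration of each sample, actives reach about 35 µM in these data; inactive = activity opposite to expected, plus the rest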;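 also: polarization loss reports compound binding to salmon sperm DNA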
DNA binder FP: DNA binding artifact in RAD52 counter-screen; AID 652128; shares compounds with RAD52 inh; 1,000 compounds, 8% hits; Salmon sperm DNA/acridine orange FP displacement; AC50, µM;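 active = fitted half-maximal concentration for signal loss at or below twice the highest dose tested, in every separate run, actives reach about 64 µM in these data; inconclusive = runs disagree, or flat partial signal loss, or poor fit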
Starred values were filed as active, the others as inactive; i = inactive; u = inconclusive; x = no result shown. Hits are enriched below; roughly 1.4% of the tested compounds scored in any of these assays.

SMILES	RAD52 inh	INS-1E GSIS act	RAD54 inh	AF4-AF9 inh	ERAP1 inh	PGC1a acetyl inh	Rad54 DNA ctr	DNA binder FP
COc1cccc(-c2cc3nc(NCCCN(C)C)n(C)c(=O)c3s2)c1	79*	12	62*	4	-3	x	-2%	u
Cc1nc2ccccc2c2oc(C(=O)NCCN3CCN(C)CC3)cc12	20	24	u	-2	-2	-5	-13%	x
CCN(CC)C(=O)c1sc(NC(=O)c2ccoc2C)c(C(=O)OC)c1C	x	x	-14	x	x	-9	x	x
COc1ccccc1CNC(=O)c1cc(C2CC2)nc2c1cnn2C(C)C	-43	-21	-6	-3	0	x	x	x
CCCN(CCC)CCCNC(=S)Nc1ccc2nc(N3CCCC3)cc(C)c2c1	92*	7	99*	22	-13	x	-1%	i
CNC(C)C#Cc1ccc2oc3cccc(OC)c3c(=O)c2c1 (stereo not drawn)	-5	8	u	-1	-10	-2	-14%	x
COc1ccc(-c2cc3nc(NCCN4CCCC4)n(C)c(=O)c3s2)cc1OC	84*	-5	70*	9	-2	-32	0%	i
COc1ccc(-c2oc3ncnc(NCCCN(C)C)c3c2-c2ccc(OC)cc2)cc1	85*	107	75*	u	6	-3	17%	i
CN(C)CCNC(=O)c1cc2c(s1)-c1ccc(Cl)cc1SC2	81*	228*	57*	u	19	x	8%	u
COc1ccc(Cl)c2sc(N(CCN(C)C)C(=O)C3=COCCO3)nc12	37	24	u	1	0	3	3%	x
CN1CCN(CC(=O)Nc2nc(-c3c[nH]c4ccccc34)cs2)CC1	96*	7	93*	u	9	2	-8%	i
CN(C)CCCNc1nc2cc(-c3ccc4c(ccn4C)c3)sc2c(=O)n1C	96*	-4	54*	8	8	x	0%	i
CCN(CC)CCNC(=S)Nc1ccc2nc(N3CCN(C)CC3)cc(C)c2c1	87*	33	85*	7	0	0	-14%	i
CCN1CCN(c2ccc(Nc3ccnc4ccccc34)cc2)CC1	95*	x	78*	20	-1	12	-12%	i
CCC(=O)N1C[C@H](C)[C@H](OC)CN(C)C(=O)c2cc(NC(=O)CC(F)(F)F)ccc2OC[C@H]1C	-18	7	x	-3	0	7	x	x
CC(C)CSc1ncc(-c2cccc(C(F)(F)F)c2)cn1	x	x	u	x	x	0	-13%	x
C[C@@H]1CN([C@@H](C)CO)C(=O)Cc2cc(NC(=O)C3CC3)ccc2O[C@@H]1CN(C)Cc1ccc2c(c1)OCO2	2	1	8	-3	1	-1	x	x
Cc1cccc(NC(=O)C2CCCN2C(=O)OCC(C)C)c1 (stereo not drawn)	x	x	-6	x	x	x	x	x
N=c1n(CCN2CCCCC2)c2ccccc2n1CC(=O)c1cccc([N+](=O)[O-])c1	75*	2	87*	1	1	-12	-10%	i
C[C@@H]1CN([C@H](C)CO)C(=O)c2cc(C#CCN(C)C)cnc2O[C@@H]1CN(C)C(=O)NC1CCCCC1	7	8	-6	0	-1	-6	x	x
O=C(Nc1ccc2c(c1)OCO2)c1cc(-c2ccncc2)nc2ccccc12	12	11	u	7	5	8	3%	x
CN(C)CCNC(=O)c1cccc(-c2cnc3c(NC=O)cc(-c4ccc(F)cc4)cn23)c1	92*	10	55*	13	0	-11	1%	i
COc1ncccc1-c1cc2nc(NCCCN(C)C)n(C)c(=O)c2s1	75*	-1	90*	4	2	x	-19%	63µM*
Cc1ccc(S(=O)(=O)Nc2ccc3c(c2)C(=O)N([C@@H](C)CO)C[C@@H](C)[C@@H](CN(C)S(=O)(=O)c2ccc(C)cc2)OCCCC[C@H](C)O3)cc1	-30	10	-11	-6	-6	-25	x	x
COc1ccc(NC(=O)Nc2ccc3c(c2)CC(=O)N([C@@H](C)CO)C[C@@H](C)[C@H](CN(C)C(=O)Nc2ccc4c(c2)OCO4)O3)cc1	6	1	5	4	-2	3	x	x
SMILES	RAD52 inh	INS-1E GSIS act	RAD54 inh	AF4-AF9 inh	ERAP1 inh	PGC1a acetyl inh	Rad54 DNA ctr	DNA binder FP
Cc1ccc2nc3c(c(N)c2c1)CCN3C	42	24	61*	-1	15	13	-10%	i
CNC(=O)COc1coc(CN2CCN(C(=O)c3ccco3)CC2)cc1=O	-1	17	-1	-1	0	-31	x	x
CN(C)CCNC(=O)c1cccc(-c2cnc3c(NC=O)cc(-c4cccc(F)c4)cn23)c1	91*	x	u	7	4	x	-3%	i
COC(=O)C[C@H]1C[C@@H]2c3cc(NC(=O)Nc4ccc(OC)cc4)ccc3O[C@@H]2[C@@H](CO)O1	x	-4	-3	x	x	-8	x	x
Cc1cc(N2CCN(C)CC2)nc2ccc(NC(=S)NCCCN3CCN(C)CC3)cc12	82*	21	78*	4	2	2	-6%	i
CC1CCN(CC(O)CN2c3ccccc3Sc3ccccc32)CC1 (stereo not drawn)	x	x	6	x	x	-21	x	x
O=C(Nc1ccc(F)cc1)N1CC(=O)N2[C@H](CO)[C@H](c3ccc(-c4ccccc4)cc3)[C@H]2C1	-1	-5	x	x	x	11	x	x
COc1ccc2nc3cc(Cl)ccc3c(Nc3cc(CN4CCCC4)c(O)c(CN4CCCC4)c3)c2n1	101*	x	124*	47*	-1	72*	3.7µM*	4µM*
COc1cc(NC(=O)c2cccnc2Sc2ccc(C)c(C)c2)cc(OC)c1OC	x	-15	u	x	x	-14	-3%	x
CCCCN(CC)CCCNC(=S)Nc1ccc2nc(N3CCN(C)CC3)cc(C)c2c1	92*	10	89*	26*	-4	10	13%	i
OCCN1CCN(c2ncnc3sc(-c4ccccc4)cc23)CC1	42	5	u	1	26	4	-21%	x
COc1ccc(C)c2sc(N(CCN(C)C)C(=O)c3ccc4ccccc4c3)nc12	73*	-29	52*	29*	-2	-5	-16%	i
c1c[nH]c(CN2CCN(Cc3ncc[nH]3)CC2)n1	56*	x	u	28*	-2	2	-11%	i
C[C@H]1CCCCO[C@H](CN(C)Cc2ccccc2)[C@@H](C)CN([C@@H](C)CO)C(=O)c2cc(NS(=O)(=O)c3ccc(Cl)cc3)ccc2O1	47	-25	-2	7	-1	-2	x	x
Nc1c2ccccc2nc2ccccc12	98*	-6	121*	-2	61*	12	26µM*	33µM*
